{"source": "the antibiotic and cytotoxicity screens of Wong et al. (2023)", "note": "In all, about 39,000 compounds went through this assay and about 3,300 (8.5%) were called active. This is one part of a sample in which actives are shown more often than they occur.", "data": [{"test_system": "HepG2", "experiment": "cytotoxicity call (relative viability < 0.9)", "settings": "10 µM", "values": [{"smiles": "Cc1noc(C)c1S(=O)(=O)N(C)C[C@H]1Oc2ccc(NS(=O)(=O)c3ccc(F)cc3)cc2CC(=O)N([C@@H](C)CO)C[C@@H]1C", "cytotoxicity call": "inactive"}, {"smiles": "C[C@@H]1CN([C@H](C)CO)C(=O)c2cc(NC(=O)Nc3ccc(C(F)(F)F)cc3)ccc2O[C@@H]1CN(C)Cc1ccccc1", "cytotoxicity call": "active"}, {"smiles": "C[C@H](CO)N1C[C@H](C)[C@@H](CN(C)Cc2ccc(Oc3ccccc3)cc2)Oc2ccc(NC(=O)C3CCCCC3)cc2CC1=O", "cytotoxicity call": "inactive"}, {"smiles": "CNC[C@@H]1Oc2ccc(NC(=O)CCN3CCOCC3)cc2CC(=O)N([C@H](C)CO)C[C@H]1C", "cytotoxicity call": "inactive"}, {"smiles": "C[C@H](CO)N1C[C@H](C)[C@@H](CN(C)Cc2ccccc2)Oc2c(NC(=O)c3ccc(-c4nccs4)cc3)cccc2C1=O", "cytotoxicity call": "inactive"}, {"smiles": "COCC#Cc1ccc([C@H]2[C@H]3CN(C(=O)CN4CCOCC4)CC(=O)N3[C@H]2CO)cc1", "cytotoxicity call": "inactive"}, {"smiles": "O=S(=O)(O)NC1CCCCC1", "note": "[listing 1 of 2 here]", "cytotoxicity call": "inactive"}, {"smiles": "CCCn1c(=O)c(C)cn2nc(N)nc12", "cytotoxicity call": "inactive"}, {"smiles": "C=CCNC(=O)[C@H]1[C@@H]2C(=O)O[C@@H](c3ccccc3)[C@@H](c3ccccc3)N2[C@@H](c2ccc(OCCO)cc2)[C@]12C(=O)N(C(=O)OCCOC)c1ccc(C#CC3(O)CCCCCC3)cc12", "cytotoxicity call": "inactive"}, {"smiles": "COc1ccc(COC[C@]23NC(=O)N[C@H](c4ccccc4O2)[C@H]3COC(=O)NCCCCCC(=O)NO)cc1", "cytotoxicity call": "inactive"}, {"smiles": "CCCN(C)C[C@@H]1OCCCC[C@@H](C)Oc2ccc(NC(=O)CCC(F)(F)F)cc2C(=O)N([C@H](C)CO)C[C@@H]1C", "cytotoxicity call": "inactive"}, {"smiles": "CC(C)(C)c1ccc(C(=O)Nc2cccc(C(F)(F)F)c2)cc1", "cytotoxicity call": "inactive"}, {"smiles": "CNC(=O)Nc1ccc(S(N)(=O)=O)cc1", "cytotoxicity call": "inactive"}, {"smiles": "C[C@@H]1CCCCO[C@@H](CN(C)Cc2ccc(C(=O)O)cc2)[C@H](C)CN([C@H](C)CO)C(=O)c2cc(NC(=O)Nc3ccc4c(c3)OCO4)ccc2O1", "cytotoxicity call": "inactive"}, {"smiles": "C[C@H]1CN([C@@H](C)CO)C(=O)Cc2cc(NC(=O)Cc3ccccc3)ccc2O[C@H]1CN(C)Cc1ccc(Cl)c(Cl)c1", "cytotoxicity call": "active"}, {"smiles": "C[C@@H]1CN([C@H](C)CO)C(=O)Cc2cc(N(C)C)ccc2O[C@H]1CN(C)S(=O)(=O)c1ccc(Cl)cc1", "cytotoxicity call": "inactive"}, {"smiles": "CSc1ccc2c(c1)N(CCC1CCCCN1C)c1ccccc1S2.Cl", "note": "(stereo unspecified)", "cytotoxicity call": "active"}, {"smiles": "C[N+](C)(C)CCCCNC(=O)[C@H]1C[C@H]2C(=O)N3CCC[C@H]3C(=O)N2[C@H]1c1cccc(OCCO)c1", "cytotoxicity call": "active"}, {"smiles": "C[C@H](CO)N1C[C@H](C)[C@H](CN(C)S(C)(=O)=O)Oc2cc(-c3ccccc3F)ccc2S1(=O)=O", "cytotoxicity call": "inactive"}, {"smiles": "C=CCOC(=O)[C@H]1[C@@H]2C(=O)O[C@@H](c3ccccc3)[C@@H](c3ccccc3)N2[C@@H](c2ccc(OCCOC(=O)[C@H]3C[C@H]4C(=O)N5CCC[C@H]5C(=O)N4[C@H]3c3ccc(O)cc3)cc2)[C@]12C(=O)Nc1ccc(I)cc12", "cytotoxicity call": "inactive"}, {"smiles": "C[C@H](CO)N1C[C@H](C)[C@@H](CN(C)C(=O)Nc2cccc3ccccc23)OCCCC[C@H](C)Oc2ccc(NC(=O)Nc3cccc4ccccc34)cc2C1=O", "cytotoxicity call": "inactive"}, {"smiles": "C[N+](C)(C)[C@@H]1[C@H]2OC[C@H](O)[C@H]2O[C@@H]1O", "cytotoxicity call": "inactive"}, {"smiles": "O=C(Nc1cc(Cl)ccc1Cl)c1cc(Cl)ccc1NS(=O)(=O)c1ccc(Cl)c([N+](=O)[O-])c1", "cytotoxicity call": "active"}, {"smiles": "CCCN1C[C@@H](C)[C@@H](OC)CN(C)C(=O)c2cc(NS(=O)(=O)c3cn(C)cn3)ccc2OC[C@H]1C", "cytotoxicity call": "inactive"}, {"smiles": "O=C(C[C@@H]1C=C[C@H](NC(=O)CN2CCOCC2)[C@H](CO)O1)NC1CCCCC1", "cytotoxicity call": "inactive"}, {"smiles": "C[C@@H]1CN([C@@H](C)CO)C(=O)c2cc(NC(=O)Nc3ccc4c(c3)OCO4)ccc2O[C@H]1CN(C)C(=O)Nc1ccc(C(F)(F)F)cc1", "cytotoxicity call": "inactive"}, {"smiles": "COc1ccc(NC(=O)Nc2ccc3c(c2)C(=O)N([C@H](C)CO)C[C@H](C)[C@@H](CN(C)C(=O)CCC(F)(F)F)OCCCC[C@@H](C)O3)cc1", "cytotoxicity call": "inactive"}, {"smiles": "C[C@H](CO)N1C[C@H](C)[C@@H](CN(C)S(=O)(=O)c2ccc(F)cc2)Oc2ccc(NC(=O)Cn3cnnn3)cc2C1=O", "cytotoxicity call": "inactive"}, {"smiles": "O=S(=O)(O)NC1CCCCC1", "note": "[listing 2 of 2 here]", "cytotoxicity call": "active"}, {"smiles": "C[C@@H]1CN([C@H](C)CO)C(=O)c2cc(NC(=O)CCN3CCOCC3)ccc2O[C@@H]1CN(C)C(=O)Nc1ccc(F)cc1", "cytotoxicity call": "inactive"}, {"smiles": "CCCCOc1cc(C(=O)NCCN(CC)CC)c2ccccc2n1.Cl", "cytotoxicity call": "inactive"}, {"smiles": "COCC#Cc1ccc2c(c1)O[C@@H](CN(C)C(=O)c1ccccc1F)[C@@H](C)CN([C@@H](C)CO)S2(=O)=O", "cytotoxicity call": "inactive"}, {"smiles": "COc1ccc(S(=O)(=O)Nc2ccc3c(c2)C(=O)N([C@H](C)CO)C[C@@H](C)[C@@H](CN(C)Cc2ccc(C(F)(F)F)cc2)OCCCC[C@H](C)O3)cc1", "cytotoxicity call": "inactive"}, {"smiles": "Cc1ccc(S(=O)(=O)N(C)C[C@H]2Oc3cc(C#Cc4ccncc4)ccc3S(=O)(=O)N([C@@H](C)CO)C[C@@H]2C)cc1", "cytotoxicity call": "active"}, {"smiles": "C[C@H]1CN([C@@H](C)CO)C(=O)c2cc(NC(=O)CCCN(C)C)ccc2O[C@H]1CN(C)Cc1ccccc1", "cytotoxicity call": "inactive"}, {"smiles": "C[C@H]1CN([C@@H](C)CO)C(=O)Cc2cc(NC(=O)CCCCCC(=O)Nc3ccccc3N)ccc2O[C@H]1CN(C)Cc1ccc(Cl)c(Cl)c1", "cytotoxicity call": "inactive"}, {"smiles": "C[C@H](CO)N1C[C@H](C)[C@@H](CN(C)Cc2ccc(Oc3ccccc3)cc2)Oc2c(NC(=O)Nc3ccc4c(c3)OCO4)cccc2C1=O", "cytotoxicity call": "inactive"}, {"smiles": "CCCNC(=O)N1C[C@H](C)[C@@H](OC)CN(C)C(=O)c2cc(NS(=O)(=O)CC(F)(F)F)ccc2OC[C@H]1C", "cytotoxicity call": "inactive"}, {"smiles": "COc1ccccc1OCCNCC(O)COc1cccc2[nH]c3ccccc3c12", "note": "(stereo unspecified)", "cytotoxicity call": "active"}, {"smiles": "C[C@H](CO)N1C[C@H](C)[C@@H](CN(C)S(=O)(=O)c2ccccc2)Oc2ccc(NS(=O)(=O)c3cn(C)cn3)cc2C1=O", "cytotoxicity call": "inactive"}, {"smiles": "COc1ccc(S(=O)(=O)Nc2ccc3c(c2)C(=O)N([C@H](C)CO)C[C@@H](C)[C@@H](CN(C)C(=O)CCC(F)(F)F)OCCCC[C@H](C)O3)cc1", "cytotoxicity call": "inactive"}]}]}
